Experimental data: PubChem BioAssay (NCI)
“And” between values parts separate entries of the source, which are not always exact repeats. Equal values may be shown once. About 83,000 compounds went through this panel and 20% of them were active in at least one assay; those are over-represented in the sample as a whole.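 Cells were grown in 96-well plates and exposed to the test compound at a single concentration for 48 hours; results are reported as percent growth, with values below 10 considered active.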 A number with no mark means an inactive call. The source made the active and inactive calls.

Test system: HL-60(TB) leukemia
Assay: NCI-60 one-dose screen, 48 h (100 = growth as untreated, 0 = no growth, -100 = all killed)
Settings: 10 µM unless noted

| SMILES | growth |
| --- | --- |
| Cn1cc(-c2cnc3ccc(NC(=O)Nc4ccc(F)c(Br)c4)cc3n2)cn1 | 13.5% |
| O=C1Nc2ccc(Cl)cc2C12Nc1cc(Cl)ccc1S2 (stereo not drawn) | 42.6% |
| COc1ccc(C2CC(c3cccc(Nc4ccncc4)c3)=NN2c2ccc(Cl)cc2)cc1 (stereo not drawn) | -46.5% (active) |
| CCCCCCCCCCCCCCNC(=O)Nc1ccc(Cl)c(Cl)c1 | 79.1% |
| CC(=O)OCC(=O)[C@@]1(O)[C@H](C)C[C@H]2[C@@H]3C=C(C)C4=Cc5c(cnn5-c5ccc(F)cc5)C[C@]4(C)[C@H]3[C@@H](O)C[C@@]21C | 16.3% |
| CCN1C(=O)/C(=C/N2N=C(c3ccc(Cl)cc3)CC2c2ccc(OC)cc2)SC1=S (stereo not drawn) | 67.1% |
| CCN1C(=O)/C(=c2\sc3n(c2=O)C2C(NN=3)N(CC)C(=S)N2CC)c2ccccc21 (stereo not drawn) | 87.4% |
| C=C1C(=O)O[C@H]2[C@H]1CC/C(COC(=O)NCc1c[nH]c3ccc(OC)cc13)=C\CC[C@@]1(C)O[C@@H]21 | -35.8% (active) |
| CCN(CC)CCOc1ccc(-c2c(-c3ccccc3)c(=O)oc3ccccc23)cc1 | 107% |
| Cc1nn(-c2cc(=O)[nH]c3ccc(Cl)cc23)c(N)c1C#N | 100% |
| CN(Cc1ccccc1)c1nc(Cl)c(C2CC(c3ccc(Cl)cc3)=Cc3[nH][nH]c(=O)c32)s1 (stereo not drawn) | 104% |
| COc1ccc(-c2cn[nH]c2-c2cc(OC)c(OC)c(OC)c2)cc1N | -17.8% (active) and -10.7% (active) |
| CCCCCCCCCCCCCCCC[N+](C)(C)CCN(Cc1ccc(OC)cc1)c1ncccn1 | -52.7% (active) and -2.88% (active) |
| N#Cc1ccc(OC(=O)Nc2cc(Cl)cc(Cl)c2)cc1 | -0.568% [100 µM] (active) |
| Cc1cc(O)c2c(c1)C[C@H]1[C@@H]3CC[C@H]4CC(=O)CC[C@]4(C)[C@H]3CC(=O)[C@]21C | 73.9% |
| COc1ccc(-c2c3c(N)c4c(nc3nc3c2c(C)nn3-c2ccccc2)CCCCC4)cc1 | 49.3% |
| O=C(Nc1ccc(Br)cc1)c1cc(Br)ccc1O | -18.4% (active) and -60% (active) |
| COc1c(Cl)cc(Cl)c2ccc(C=C3C(=O)NC(=S)NC3=O)nc12 | 102% |
| OCCSc1ccc(Cl)cc1 | 131% and 90.3% |
| O=c1c2cc(F)ccc2oc2c(NCCNCCO)nc3ccccc3c12 | 70.5% |
| CN1CCN(C2=Nc3ccccc3Oc3ccc(Cl)cc32)CC1 | 91.8% |
| N#Cc1nnn(-c2ccc(S(N)(=O)=O)cc2)c1NCC(=O)c1ccccc1 | 88.4% |
| O=C(CSc1nc2ccc([N+](=O)[O-])cc2[nH]1)Nc1ccc(F)cc1 | 71.6% |
| COc1nc2c(cc1S(=O)(=O)c1ccccc1)CCc1c-2cnn1-c1cccc(Cl)c1 | 65.2% |
| CS(=O)(=O)Nc1ccc([N+](=O)[O-])cc1Oc1ccccc1 | 92.9% |
| O=C(CCl)Nc1ccc2c(c1)C(=O)c1ccccc1C2=O | 12.7% |
| CC#CC#Cc1cccc(=O)o1 | 18.1% |
| Cc1ccc(-c2nc(/C=C3/C(=O)Nc4ccccc43)c3ccccn23)cc1 | 113% |
